From PubChem BioAssay come the findings set out here.

The source made the active and inactive calls. Unless noted, how the calls were made is not given here.

Test [1] in a line: HepG2 liver cancer cell viability effects, profiling panel, resazurin fluorescence, 24 h, PK04 Diversity Set (AID 1172). Further: test concentration not given here. To be noted: higher = more signal.
The nature of test [2]: basal S. cerevisiae growth modulation, no modifier, primary screen, OD600, strain BY4716, 24 h, basal condition (AID 1173). The following applies: OD600, 24 h, higher = more signal, called active from +8 up or from −8 down.
Test [3] in a line: MM1S myeloma cell viability, profiling panel, resazurin fluorescence, basal, 24 h, PK04 Diversity Set (AID 1174). Further: test concentration not given here. The following applies: higher = more signal, called active from +8 up or from −8 down. In general terms: Resazurin is reduced to fluorescent resorufin, in cell work by metabolically active cells.
The target of test [4] is Dihydroorotate dehydrogenase (quinone), mitochondrial (Plasmodium falciparum (isolate 3D7)) (UniProt Q08210). The test can be described thus: PfDHODH enzyme inhibitors, primary screen, biochemical, C-terminal His tag, absorbance 600 nm (AID 1175).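 Further: recombinant parasite enzyme with a five histidine tag at its C terminus; test concentration not given here.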 To be noted: DCIP absorbance 600 nm, higher = more signal, called active from +8 up or from −8 down.
Sequence of Dihydroorotate dehydrogenase (quinone), mitochondrial (Plasmodium falciparum (isolate 3D7)) (Q08210 whole entry, looked up): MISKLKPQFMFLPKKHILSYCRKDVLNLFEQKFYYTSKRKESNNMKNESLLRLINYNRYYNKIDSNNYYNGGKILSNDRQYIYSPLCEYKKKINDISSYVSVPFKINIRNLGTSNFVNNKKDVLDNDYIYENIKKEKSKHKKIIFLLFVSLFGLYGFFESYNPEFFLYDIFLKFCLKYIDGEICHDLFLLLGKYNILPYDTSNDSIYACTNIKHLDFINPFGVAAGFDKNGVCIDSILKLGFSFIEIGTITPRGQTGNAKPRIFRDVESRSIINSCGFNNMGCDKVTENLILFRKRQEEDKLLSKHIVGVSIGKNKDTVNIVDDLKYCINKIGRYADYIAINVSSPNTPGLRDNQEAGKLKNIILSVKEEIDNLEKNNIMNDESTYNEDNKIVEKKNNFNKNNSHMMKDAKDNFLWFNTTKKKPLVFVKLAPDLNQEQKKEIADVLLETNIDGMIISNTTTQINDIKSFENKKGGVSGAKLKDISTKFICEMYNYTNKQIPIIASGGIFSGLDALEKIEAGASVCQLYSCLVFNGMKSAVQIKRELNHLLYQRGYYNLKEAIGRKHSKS
Test [5] can be described thus: P. aeruginosa biofilm formation inhibitors, primary screen, strain PAO1, LB-PBS medium, absorbance 600 nm (AID 1176). Further: test concentration not given here. To be noted: P. aeruginosa PAO1 growth/biofilm, A600, 12 h; higher = more signal.
A short description of test [6]: S. cerevisiae RM11-1a growth modifiers, primary screen, strain RM11-1a, OD600, basal, 24 h (AID 1177).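 Further: cultures grown under basal conditions with no added stressor; test concentration not given here.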 The following applies: OD600, 24 h, higher = more signal, called active from +8 up or from −8 down.
Test [7] is described as follows: E. coli acrAB mutant growth effects, primary screen, E. coli filamentation inducers, strain DRC39, OD650, 24 h (AID 1178).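 Further: growth measured as culture turbidity by optical density at 650 nm; test concentration not given here.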 The following applies: higher = more signal, called active from +8 up or from −8 down.
Test [8] can be described thus: E. coli acrAB mutant growth effects, primary screen, E. coli filamentation inducers, strain DRC39, OD650, 48 h (AID 1179).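 Further: screen aims at cell division blockers that make cells filament.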 The following applies: E. coli DRC39 delta-acrAB growth, higher = more signal, called active from +8 up or from −8 down.
The nature of test [9]: RPMI8226 myeloma cell viability, profiling panel, resazurin fluorescence, basal, 24 h, PK04 Diversity Set (AID 1180).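 Further: RPMI8826 multiple myeloma cell line at 5000 cells per well; test concentration not given here.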 The following applies: higher = more signal.
The target of test [10] is E3 ubiquitin-protein ligase XIAP (Homo sapiens) (UniProt P98170). As to the kind of experiment: XIAP binders, primary screen, biophysical, small-molecule microarray, fluorescence 635 nm (AID 1181).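 Further: score merges 667 nm emission and signal to noise over triplicate slides.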 The following applies: small-molecule microarray binding, higher = more signal.
Sequence of E3 ubiquitin-protein ligase XIAP (Homo sapiens) (P98170 whole entry, looked up): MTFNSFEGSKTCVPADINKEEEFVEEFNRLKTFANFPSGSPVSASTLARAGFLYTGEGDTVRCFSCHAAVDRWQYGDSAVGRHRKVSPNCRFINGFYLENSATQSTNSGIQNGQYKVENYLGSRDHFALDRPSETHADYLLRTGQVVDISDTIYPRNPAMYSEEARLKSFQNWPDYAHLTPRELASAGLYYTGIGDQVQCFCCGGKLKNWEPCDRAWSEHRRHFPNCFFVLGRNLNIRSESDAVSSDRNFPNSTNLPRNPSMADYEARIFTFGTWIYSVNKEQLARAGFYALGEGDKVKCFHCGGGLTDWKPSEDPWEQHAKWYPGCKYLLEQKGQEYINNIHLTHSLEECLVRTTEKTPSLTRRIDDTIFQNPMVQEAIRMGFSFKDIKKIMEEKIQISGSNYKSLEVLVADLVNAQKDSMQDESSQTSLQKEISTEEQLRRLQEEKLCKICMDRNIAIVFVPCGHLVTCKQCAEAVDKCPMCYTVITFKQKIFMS

For the molecule `CCOC(=O)[C@H](CC(C)C)NC(=O)CCC1CC(OC(=O)NCc2ccc3c(c2)OCO3)CC2(CCCC(COC(=O)NCCCN3CCCC3=O)O2)O1` (stereo not given in full), the z-score is 0.217 in [1]; -1.17 (inactive) in [2]; 0.595 (inactive) in test [3]; 0.38 (inactive) in test [5]; 0.564 (inactive) in test [6]; 0.877 (inactive) in test [7]. Further, the results for the z-score in [8] and in test [9] were 0.0512 (inactive) and 1.24, respectively. Also, the composite z-score was -1.42 (inactive) in [4] and -0.145 in test [10].

On to `CC(C)[C@@H](OCc1ccccc1)[C@H](C)C=NOC[C@@H](O)COCc1ccco1`, for which the z-score in [1] was -0.314; in test [2], -11.9 (active); in test [3], -0.911 (inactive); in test [5] it was 0.429 (inactive); in test [6] it was -1.12 (inactive); in test [7], 0.7 (inactive). The z-score was 0.43 (inactive) in test [8] and -0.885 in test [9]. Further, the composite z-score is -0.585 (inactive) in [4] and -0.0172 in [10].

For `CSCC[C@@H]1NC(=O)CC=C[C@@H](C)COC(=O)[C@@H](C)COC1=O`, the z-score in [1] is 0.414; in [2], -0.739 (inactive); in test [3] it was 0.574 (inactive); in test [5] it was -0.708 (inactive); in [6], -0.24 (inactive); in test [7], 0.422 (inactive). In addition, the z-score in test [8] is -0.962 (inactive); in test [9] it was 0.249. Moreover, the composite z-score in test [4] was 0.0037 (inactive); in test [10], -0.0525.

As to `CCN1C(=O)[C@@H]2[C@H]3C(=CC[C@@H]2C1=O)C1(OCCCO1)[C@H]1O[C@H]1[C@H]3O`, the z-score in test [1] was -2.61; in test [2], -9.39 (active); in test [3] it was -8.78 (active); in test [5], 2.64 (inactive); in test [6], 1.15 (inactive); in test [7], -0.124 (inactive). Besides, the z-score in test [8] is -0.985 (inactive); in test [9], -5.89. Besides, the figures for the composite z-score in test [4] and in test [10] were -18.3 (active) and -0.141, respectively.

With `Cc1ccc(S(=O)(=O)n2c3ccccc3c3nnc(C(=O)c4ccccc4)nc32)cc1`, the z-score in test [1] is -0.148; in test [2] it was -0.586 (inactive); in [3], -0.508 (inactive); in [5] it was 0.523 (inactive); in test [6], 0.151 (inactive); in test [7], 1.04 (inactive). In addition, the z-score is 0.0979 (inactive) in test [8] and -0.222 in test [9]. The composite z-score in test [4] was -1.1 (inactive); in test [10], -0.256.

Consider `CCc1cc2c(nc1CC)CCN(CCC(C)=NOC[C@H]1O[C@H](c3ccccc3)C=C[C@@H]1Oc1ccc(OC)cc1)C2`, for which the z-score in test [1] was 0.0523; in [2] it was -1.75 (inactive); in test [3], 0.22 (inactive); in test [5] it was -0.197 (inactive); in test [6], -0.409 (inactive); in test [7], -1.58 (inactive). The figures for the z-score in test [8] and in test [9] were -1.43 (inactive) and 0.218, respectively. Besides, the composite z-score in [4] is -3.81 (inactive); in [10], -0.23.

In the case of `O=C1[C@H]2[C@H]3[C@H](O)[C@H](O)CC(=NOCc4ccccc4)[C@@H]3CC[C@H]2C(=O)N1Cc1ccc2c(c1)OCO2`, the z-score in [1] is 1.03; in test [2] it was -0.419 (inactive); in test [3], 0.0481 (inactive); in test [5] it was 0.07 (inactive); in test [6] it was -0.0921 (inactive); in test [7], 0.419 (inactive). The z-score was 0.128 (inactive) in test [8] and 1.01 in [9]. The composite z-score in test [4] was -0.0799 (inactive); in [10] it was -0.0377.

With `COc1ccc(O[C@H]2C=C[C@@H](c3ccccc3)O[C@@H]2CON=C(C)CCN2CCc3nc(-c4ccccc4)c(-c4ccccc4)cc3C2)cc1`, the z-score in [1] was 0.449; in test [2] it was -0.606 (inactive); in [3] it was -0.159 (inactive); in [5] it was 0.135 (inactive); in test [6], 1.21 (inactive); in test [7] it was -0.166 (inactive). The z-score was -1.89 (inactive) in [8] and 0.382 in [9]. Further, the composite z-score in test [4] is 0.503 (inactive); in [10], -0.0536.

Take `Cc1ccc(S(=O)(=O)N[C@H]2COC(=O)CC=C[C@@H](C)COC(=O)CC=C[C@@H]2C)cc1`: the z-score is -0.118 in test [1]; -0.603 (inactive) in [2]; 0.186 (inactive) in test [3]; -0.319 (inactive) in [5]; 0.313 (inactive) in test [6]; 0.0613 (inactive) in test [7]. Also, the z-score in test [8] was -0.0105 (inactive); in test [9] it was 0.108. The composite z-score in [4] was -0.765 (inactive); in test [10], -0.239.

In the case of `COC(=O)C1=C(C)N(Cc2ccccc2)[C@]23O[C@](C(=O)OC)(C(=O)N2[C@@H]1c1ccccc1)C(C(=O)OC)=C3C(=O)OC`, the z-score was -0.0934 in test [1]; -1.32 (inactive) in [2]; 1.08 (inactive) in test [3]; -0.965 (inactive) in [5]; -0.511 (inactive) in test [6]; -0.907 (inactive) in test [7]. The results for the z-score in test [8] and in test [9] were -1.26 (inactive) and 0.345, respectively. The composite z-score in test [4] was -2.7 (inactive); in test [10], -0.254.

As for `CCOC(=O)[C@H](CC(C)C)NC(=O)CCC1CC(OC(=O)NCc2cccc3ccccc23)CC2(CCCC(COC(=O)NCCOc3ccccc3)O2)O1` (stereo not given in full), the z-score in [1] was 0.329; in test [2], -0.895 (inactive); in test [3] it was 0.572 (inactive); in [5], -0.127 (inactive); in [6], -0.879 (inactive); in [7], 0.0446 (inactive). Further, the figures for the z-score in test [8] and in [9] were 0.253 (inactive) and 1.57, respectively. Moreover, the values for the composite z-score in test [4] and in test [10] were -0.785 (inactive) and -0.142, respectively.
